This is part of a sample that, as a whole, favours compounds with a hit. Of some 83,000 tested, about 20% had one in any assay.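 Single-dose data. Exposure time 48 hours. Values below 10 considered active.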 Unmarked numbers belong to inactive results. Calls of active or inactive are those of the source.
How the values were obtained:
Experiment in all cases: NCI-60 one-dose screen, 48 h (100 = growth as untreated, 0 = no growth, -100 = all killed)
Details in all cases: 10 µM unless noted
[1] = tested on: HCT-15 colon
[2] = tested on: HT29 colon
[3] = tested on: SNB-75 CNS
[4] = tested on: SNB-19 CNS
[5] = tested on: U251 CNS
[6] = tested on: PC-3 prostate
[7] = tested on: SK-MEL-5 melanoma
[8] = tested on: UACC-62 melanoma
[9] = tested on: LOX IMVI melanoma
[10] = tested on: SK-MEL-28 melanoma
[11] = tested on: SK-MEL-2 melanoma
[12] = tested on: EKVX NSCLC
[13] = tested on: SN12C renal
[14] = tested on: UO-31 renal
[15] = tested on: TK-10 renal
[16] = tested on: ACHN renal
[17] = tested on: CAKI-1 renal
[18] = tested on: A498 renal
[19] = tested on: CCRF-CEM leukemia
[20] = tested on: MOLT-4 leukemia

Row | SMILES | growth [1] | growth [2] | growth [3] | growth [4] | growth [5] | growth [6] | growth [7] | growth [8] | growth [9] | growth [10] | growth [11] | growth [12] | growth [13] | growth [14] | growth [15] | growth [16] | growth [17] | growth [18] | growth [19] | growth [20]
1 | O=C(Nc1c2ccccc2nc2ccccc12)c1ccccc1CN1C(=O)c2ccccc2C1=O | 19.2% | 11.2% | 60.1% | 32.9% | 27.1% | 37.2% | 39.5% | 58.8% | 22% | 56.7% | 43% | 43.1% | 34.6% | 6.41% (active) | 45.6% | 10.8% | 19.1% | -18.9% (active) | 40.8% | 14.9%
2 | O=C(Nc1ccc(Cl)cc1F)c1cc(Cl)ccc1O | -4.97% (active) | 19.5% | -6.93% (active) | 13.6% | 9.73% (active) | 0.161% (active) | -90.5% (active) | -41.2% (active) | -18.9% (active) | -3.71% (active) | -28.3% (active) | 5.1% (active) | -11% (active) | -14.6% (active) | 15.6% | -1.72% (active) | 1.59% (active) | -51.8% (active) | 15.8% | -42.4% (active)
3 | COC(=O)/C=C1\S/C(=N\Nc2ccc([N+](=O)[O-])cc2[N+](=O)[O-])N(C2CCCCC2)C1=O | 11% | 26.7% | 51.4% | 51.3% | 25.8% | 18.4% | 82.4% | 38.7% | 72.4% | 86.5% | 90.5% | 78.5% | 21.6% | 19.2% | 60.2% | 42.3% | 57.1% | 63.1% | 17.9% | 42.7%
4 | Cc1ccc2sc3c(NCCCN)nc4ccccc4c3c(=O)c2c1 | -12.2% (active) | -47.4% (active) | 78.1% | 74.6% | 6.32% (active) | 65.4% | 90.6% | 94.1% | -97.7% (active) | 95.3% | 107% | 82.7% | 69.2% | 47.1% | 85.2% | 20.6% | -6.43% (active) | 44.6% | 5.2% (active) | -30.6% (active)
5 | COc1ccc([C@H]2c3cc(OC)c(OC)cc3C=C(C=O)C2CO)cc1OC (stereo not given in full) | 43.1% | 19% | 15.8% | 50.9% | 36.2% | 29% | 24.6% | 33.9% | 46.3% | 55.3% | 20.8% | 91.2% | 68% | 68.4% | 73.4% | 57.8% | 52.4% | 104% | 56.4% | 49.5%
6 | CC[C@H](C)C(=O)O[C@H]1CCC=C2C=C[C@H](C)[C@H](CC[C@@H]3CC=CC(=O)O3)[C@H]21 | 85.7% | 67.7% | 68.9% | 83.5% | 88.1% | 61.6% | 77% | 82.3% | 53.3% | 94.8% | 81.7% | 110% | 67.7% | 71.8% | 105% | 86.9% | 90.5% | 97% | 6.89% (active) | 45.6%
7 | O=c1c2cc(F)ccc2sc2c(NCCN3CCOCC3)nc3ccccc3c12 | 20.8% | 21.6% | 59.5% | 75.3% | 52.4% | 69% | 95.1% | 81.5% | 20.6% | 96.7% | 110% | 91.6% | 72.8% | 42% | 79.2% | 64.7% | 33.2% | 58.3% | 57% | 52.1%
8 | N#CC1=C(N)Oc2c(sc3c(Br)cccc23)C1c1ccc([N+](=O)[O-])cc1 (stereo not given) | 7.43% (active) | 2.5% (active) | 25.8% | 30.8% | 14.6% | 13.6% | 0.865% (active) | 15.2% | -11.3% (active) | 61.4% | 39.6% | 58.9% | 13.5% | 34.6% | 71.9% | 26.8% | 27.1% | -11.8% (active) | 10% | 5.93% (active)
9 | Cc1ncc(C(=O)Nc2ccc(CN3CCN(C)CC3)c(C(F)(F)F)c2)cc1C#Cc1ccc(N)nc1 | 6.59% (active) | 18.1% | -57.3% (active) | 26.9% | 17.6% | 10.9% | -100% (active) | -70.2% (active) | -94.9% (active) | -46.2% (active) | -55% (active) | 9.23% (active) | 2.89% (active) | -27% (active) | -28.2% (active) | -20% (active) | -71.1% (active) | -64.1% (active) | 18.6% | 25.9%
10 | COc1cccc(Oc2ccccc2NC(=O)CNC(=O)c2cccc3ccccc23)c1 | 17.8% [5 µM] | 6.01% [5 µM] (active) | 28% [5 µM] | 41.7% [5 µM] | 23.2% [5 µM] | 26.2% [5 µM] | 11.7% [5 µM] | 16.1% [5 µM] | 26.1% [5 µM] | 57.5% [5 µM] | 30% [5 µM] | 35.3% [5 µM] | 31.4% [5 µM] | 39.8% [5 µM] | 58.5% [5 µM] | 33.7% [5 µM] | 23.8% [5 µM] | -16.3% [5 µM] (active) | 15.4% [5 µM] | 12.3% [5 µM]
11 | COc1cc(/C=N/NC(=O)c2ccc(C)nc2)cc(OC)c1OC | 97.2% | 103% | 79.4% | 108% | 102% | 98.1% | 96.3% | 86.7% | 94.8% | 117% | 79.3% | 90.4% | 102% | 65.6% | 81.3% | 91.2% | 79.8% | 93.2% | 87% | 57.8%
12 | NCCNc1nc2ccccc2c2c(=O)c3cc(F)ccc3sc12 | 51.2% | 14.4% | 71.2% | 78.1% | 64.7% | 80.2% | 93.9% | 102% | 24.2% | 107% | 112% | 78.2% | 71.1% | 47.3% | 101% | 54.5% | 45.1% | 49.4% | 45.7% | 46.6%
13 | CNC(=O)c1[nH]cc(-c2ccccc2)c1-c1cc(OC)c2c(c1OC)OCO2 | 104% | 91.5% | 70.9% | 90.6% | 96% | 98.3% | 105% | 90.8% | 98.5% | 108% | 102% | 98% | 91.1% | 83.8% | 106% | 95.8% | 76.5% | 95.4% | 108% | 101%
14 | COC1=C(C)C(=O)c2c(c(CCCl)c3n2CCC3OC(C)=O)C1=O (stereo not given) | 1.95% (active) | -15.6% (active) | -44.6% (active) | 1.56% (active) | -9.94% (active) | -10.6% (active) | -66.7% (active) | -71% (active) | -34.8% (active) | -32% (active) | -45.6% (active) | 0.0316% (active) | 3.34% (active) | -60.9% (active) | -37.9% (active) | -3.88% (active) | 0.742% (active) | -87.8% (active) | 50.2% | 34.4%
15 | Cc1ccc(NC2=C(Cl)C(=O)c3nc(C)ccc3C2=O)cc1 | -77.1% (active) | 82.4% | -41.9% (active) | 47.3% | 41.3% | 29.9% | -90.8% (active) | -70.4% (active) | -78.2% (active) | -79% (active) | -23.8% (active) | 58.6% | -70.4% (active) | -80.6% (active) | 130% | -98.1% (active) | -72% (active) | 91% | 0.58% (active) | -13.5% (active)
16 | N#C/C(=C\c1cccc2cnccc12)n1nnc2cccc(F)c21 | 10.2% | 27.5% | -5.04% (active) | 80.7% | 78.9% | 48.7% | 58.7% | 36.5% | 14.9% | 37.1% | 52.8% | 24.9% | 17.7% | 41.4% | 34.4% | 16.9% | 41.5% | 67.7% | 17.6% | 26.2%
